# Hits are enriched below; roughly 3.7% of the tested compounds scored in any of these assays.
# PfHsp90 set2: inhibits growth of yeast expressing Plasmodium falciparum Hsp90. inhibition, % at 9.4 µM. hit rate 0.32% among 310,000. S. cerevisiae expressing PfHsp90, BacTiter-Glo ATP, 48 h; yeast lacking PDR1 and PDR3 efflux regulators;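 active means every replicate shows inhibition above about 80%, whatever the replicate mean, limit read from the data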;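 further: 0% = DMSO neutral controls and 100% = 20 µM radicicol positive controls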
# tim10-1 inh: tim10-1 yeast growth inhibition | S. cerevisiae tim10-1 ts strain growth, BacTiter-Glo, 24 h | hit rate 2.2% among 330,000 | inhibition, % at 20 µM | AID 463190;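 active means inhibition of at least 40%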;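 further: mutant grown at 25 °C; 0% = DMSO wells with yeast and 100% = wells holding no yeast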
# tim23-1 inh: growth inhibitors of tim23-1 mutant yeast | AID 463212 | inhibition, % at 20 µM | S. cerevisiae tim23-1 growth, BacTiter-Glo luminescence, 24 h | hit rate 1.3% among 330,000;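 active means growth inhibition of the mutant yeast at or above 50%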;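 further: temperature-sensitive mutant grown at 25 °C; plate controls were DMSO-treated mutant yeast for no effect and medium wells lacking yeast for full effect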
# TIM10 inh: TIM10 yeast growth inhibition. hit rate 1.4% among 330,000. AID 463195. S. cerevisiae TIM10 strain growth, BacTiter-Glo luminescence, 24 h. inhibition, % at 10 µM;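 active means inhibition of 40% or more at the single tested concentration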;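 further: wild-type TIM10 isogenic control strain grown at permissive 25 °C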
# NALP3 yeast inh: inhibitors of NALP3 inflammasome in yeast; Yeast reconstituted NLRP3/ASC/caspase-1, beta-gal luminescence, 24 h; inhibition, % at 10 µM; hit rate 0.39% among 330,000;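 active means inhibition of 50% or more; inactive means inhibition below 50%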;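 further: plate controls were induced DMSO wells for no effect and uninduced yeast grown without galactose for full effect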
# tim10 confirm: confirmation of TIM10 yeast growth inhibitors; shares compounds with TIM10 inh; S. cerevisiae tim10 strain growth, BacTiter-Glo luminescence, 24 h; inhibition, % at 10 µM; hit rate 63% among 4,600; AID 463215;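 active means inhibition of yeast growth at or above a set limit in either of two replicates at 10 µM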;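 further: this counterscreen used the strain with wild-type TIM10; 0% = yeast with DMSO and 100% = medium wells lacking yeast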
# * = called active by the depositor; . = no result shown.
SMILES,PfHsp90 set2,tim10-1 inh,tim23-1 inh,TIM10 inh,NALP3 yeast inh,tim10 confirm
CCN1C(=O)N/C(=C/c2cc(C)n(Cc3ccccc3)c2C)C1=O,-6.4,16.7,-3.1,95.3*,4.9,-9.8
CC1=C(C(=O)N2CCOCC2)C(c2c(F)cccc2F)NC(=O)N1 (stereo not drawn),2.6,-2.5,6.2,-2.5,0.2,.
CC(C)COC(=O)C(C#N)c1nc2ccccc2nc1N1CCN(Cc2ccc3c(c2)OCO3)CC1 (stereo not drawn),-9.4,35.4,25.4,48.7*,6.8,38.9*
O=C1c2ccccc2S(=O)(=O)c2cc(N3CCc4ccccc4C3)ccc21,.,35.3,36.6,44.2*,22.3,28.0
COc1ccccc1-c1noc2ncnc(Nc3cccc(C)c3C)c12,-22.6,20.3,23.6,12.3,28.6,.
CCOC(=O)C1CCN(C(=O)c2sc3ncnc(N4CCC(C)CC4)c3c2C)CC1,22.3,35.3,28.3,40.8*,20.6,16.2
COc1ccc(-c2cn3cccnc3n2)cc1Br,22.8,-1.0,38.1,45.9*,42.5,55.3*
Cc1ccc(OCCCC(=O)Nc2cc(S(=O)(=O)N3CCOCC3)ccc2N2CCOCC2)cc1,-16.2,14.4,23.5,7.4,2.5,.
CCOC(=O)C1CCCN(C(=O)c2sc3nc(-c4ccccc4)cn3c2C)C1 (stereo not drawn),11.6,7.1,30.4,22.3,-5.4,.
O=C1OCCN1N=Cc1ccco1,-2.0,.,.,.,.,.
Cc1ccc(S(=O)(=O)NNC(=O)C2Cc3c(ccc4ccccc34)O2)cc1 (stereo not drawn),6.0,27.9,22.1,20.4,11.7,.
O=C(CCC(=O)N1CCOc2ccccc21)Nc1ccc(F)cc1F,34.0,0.3,-3.9,-10.5,14.7,.
O=C(O)c1cccc2c1C(=O)c1ccccc1-2,-6.7,8.3,12.4,11.4,10.8,.
CC(C)c1ccccc1OCCNC(=S)NC(=O)c1cccnc1,.,37.5,49.5,44.9*,13.4,44.2*
COc1ccc(C(=O)N=C2SC3CS(=O)(=O)CC3N2c2ccccc2)cc1OC (stereo not drawn),-4.1,3.5,-5.2,4.0,7.4,.
COc1ccccc1/C=C/C(=O)NC(=S)NCC1CCCO1 (stereo not drawn),-5.4,34.1,21.5,41.8*,15.1,34.8*
COC(=O)c1ccc(NC(=S)NC2CCc3ccccc32)cc1 (stereo not drawn),12.9,34.0,11.2,46.9*,10.8,31.2*
O=S(=O)(/N=C(\Sc1ccccc1)c1ccccc1)c1ccc(Cl)cc1,-32.5,34.2,28.2,29.3,-4.0,.
O=C1c2ccccc2S(=O)(=O)c2cc(C(=O)N3CCN(C(=O)c4ccccc4)CC3)ccc21,-4.2,0.2,10.3,6.2,14.2,.
Cc1ccc(O)c(C(=O)/C=C/c2ccc3c(c2)OCCCO3)c1,-6.6,38.4,37.0,48.9*,25.0,55.7*
COc1ccc(CNC(=O)C(C)Cc2ccccc2)cc1O (stereo not drawn),1.8,2.9,2.7,-9.6,20.3,.
O=C(N/N=C/c1cc([N+](=O)[O-])ccc1O)NC12CC3CC(CC(C3)C1)C2,13.2,34.6,34.5,43.2*,20.3,30.9
COc1cc(CN2CCN(C(=O)c3ccc(-c4ccccc4)cc3)CC2)cc(OC)c1OC,-0.5,19.8,29.8,15.8,1.6,.
CCN(CC)S(=O)(=O)c1ccc(/C=C/C(=O)Nc2cccc(F)c2)cc1,-3.9,39.5,27.7,58.8*,8.3,-12.8
CCOC(=O)Nc1cccc(OCC(=O)Nc2ccc(OC)cc2OC)c1,-16.3,30.3,24.0,24.4,12.3,.
SMILES,PfHsp90 set2,tim10-1 inh,tim23-1 inh,TIM10 inh,NALP3 yeast inh,tim10 confirm
O=C(CN1C(=O)c2ccc([N+](=O)[O-])cc2C1=O)Nc1cc(S(=O)(=O)N2CCOCC2)ccc1Cl,10.1,1.0,13.8,1.5,0.2,.
CC1=CC(C)(C)N(C(=O)c2ccccc2)c2ccc(C)cc21,-0.5,26.3,-6.4,46.1*,2.4,-9.3
COc1ccc(NC(=O)c2cc3c(-c4ccc(OC)c(OC)c4)nn(C)c3s2)cc1OC,-29.5,34.5,35.5,40.1*,12.5,26.9*
O=C(NCc1cn(-c2ccccc2)nc1-c1ccc(F)cc1)c1cccc([N+](=O)[O-])c1,-4.1,32.8,6.0,41.4*,21.0,21.2
CC(C)NC(=O)Nc1cccc2c1O[C@H](CN(C)C(=O)NC(C)C)[C@@H](C)CN([C@H](C)CO)C2=O,14.1,-13.5,2.1,1.9,2.6,.
CC(c1ccncc1)C(C)c1ccncc1 (stereo not drawn),10.4,-20.2,-28.1,-22.6,14.8,.
